MITF primary – inhibitors of human MITF; O75030; AlphaScreen MITF homodimerization, bead proximity signal; inhibition, % at 2.6 µM; 0.91% of 650,000 active; AID 1259374; in the data active = inhibition above about 50%;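 also: 0% = vehicle wells with protein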
TEAD-YAP block – TEAD-YAP interaction inhibition | HEK-TIYL cells, TEAD-Gal4/YAP UAS-luciferase luminescence | inhibition, % at 9.12 µM | 1.4% of 640,000 active; in the data active = inhibition above about 32%;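 also: 0% = median of test compound wells and 100% = reference inhibitor wells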
FBW7 act – human FBW7 E3 ligase activation, primary screen; AID 1259310; normalized activity (activation), % at 26.1 µM; 0.13% of 650,000 active; AlphaScreen FBW7–phospho-cyclin E peptide binding, activator screen; Q969H0; in the data active = normalized activity above about 1.9%;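 also: purified mutant Fbw7 with reduced substrate affinity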
Target sequence (Q969H0 whole entry, looked up): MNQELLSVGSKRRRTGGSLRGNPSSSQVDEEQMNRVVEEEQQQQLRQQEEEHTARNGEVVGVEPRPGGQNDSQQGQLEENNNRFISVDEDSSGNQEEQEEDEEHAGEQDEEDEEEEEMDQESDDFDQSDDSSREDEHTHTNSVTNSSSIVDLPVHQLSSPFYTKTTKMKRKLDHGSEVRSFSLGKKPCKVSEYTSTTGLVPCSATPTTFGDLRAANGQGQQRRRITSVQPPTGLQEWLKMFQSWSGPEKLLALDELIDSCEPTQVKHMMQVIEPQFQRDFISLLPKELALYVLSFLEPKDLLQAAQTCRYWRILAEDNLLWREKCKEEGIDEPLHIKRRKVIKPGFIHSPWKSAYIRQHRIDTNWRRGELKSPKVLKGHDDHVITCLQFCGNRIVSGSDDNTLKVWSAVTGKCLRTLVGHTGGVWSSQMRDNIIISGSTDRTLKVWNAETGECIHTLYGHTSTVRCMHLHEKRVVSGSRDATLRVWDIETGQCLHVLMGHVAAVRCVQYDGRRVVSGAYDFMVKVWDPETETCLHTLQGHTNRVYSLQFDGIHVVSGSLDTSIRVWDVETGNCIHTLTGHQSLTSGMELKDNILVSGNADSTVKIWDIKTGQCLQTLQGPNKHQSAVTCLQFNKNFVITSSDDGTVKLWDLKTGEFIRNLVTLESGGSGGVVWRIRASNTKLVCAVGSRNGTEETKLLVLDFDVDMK
GPR151 ag – activators of human GPR151. PathHunter beta-arrestin GPR151 cells, luminescence. activation, % at 11.2 µM. 1% of 650,000 active. AID 1508602. Q8TDV0; in the data active = activation above about 4.9%;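 also: 0% = median of compound wells and 100% = cells with positive control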
MITF confirm – human MITF inhibition, confirmation; AlphaScreen MITF homodimerization, biotin/His-MITF beads; AID 1259372; 16% of 4,700 active; shares compounds with MITF primary; inhibition, % at 2.6 µM;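 active = inhibition above a cutoff derived from the DMSO control wells, cut at about 28% in these data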;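 also: 0% = MITF dimer wells with DMSO only; inhibitors lower the bead chemiluminescence by keeping MITF from dimerizing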
AlphaScreen DR – optically interferes with AlphaScreen signal in dose response | AlphaScreen optical interference counterscreen, cell-free | IC50, µM | shares compounds with MITF primary | AID 1259373 | 6% of 480 active; call rule not given here
AS interf ctr – optically interferes with AlphaScreen signal. shares compounds with MITF primary. 7.6% of 4,700 active. LysRS AlphaScreen counterscreen, signal interference, triplicate. inhibition, % at 2.6 µM;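 active = inhibition above a cutoff derived from the DMSO control wells, cut at about 30% in these data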
* marks the source's active call; other numbers are inactive results; . = no result shown. This is a sample that favours compounds with a hit; in the whole collection about 3.5% have one here.

SMILES | MITF primary | TEAD-YAP block | FBW7 act | GPR151 ag | MITF confirm | AS interf ctr | others
CC(=O)Nc1ccc(N2C(=O)c3ccccc3C2(O)Cc2ccccc2)cc1 (stereo unspecified) | 55* | -2 | 0 | 0 | 33* | 16 | AlphaScreen DR=>6.5
O=C(Cc1ccc2c(c1)OCO2)Nc1cc(Nc2ccccc2C2=NCCN2)c(Cl)cn1 | 9 | 10 | 0 | 0 | . | .
CN1CCCN(Cc2cccc3ccccc23)CC1 | 52* | -6 | 0 | -1 | 21 | 15
COc1ccc2ccccc2c1CN1CCN(C2CCCC2)C(CCO)C1 (stereo unspecified) | 10 | 3 | 0 | 1 | . | .
CN(CCc1ccccn1)Cc1ccccc1[N+](=O)[O-] | 57* | 1 | 0 | 0 | 11 | 1
COC(=O)COc1ccc(-c2nc3ccccc3s2)cc1OC | -7 | 2 | 0 | -2 | . | .
COC(=O)C1CCN(C(=O)CC2C(=O)NCCN2Cc2ccc(OC)c(OC)c2)CC1 (stereo unspecified) | 3 | 0 | 0 | 1 | . | .
CC1CCN(c2cc(NCCC(=O)O)c3c4c(onc24)-c2ccccc2C3=O)CC1 | 55* | 31 | 0 | -1 | . | .
CCC(C)C(NC(=O)C1CCCC(OC)C1)c1nc2cccnc2n1C(C)C (stereo unspecified) | 9 | 4 | 0 | 0 | . | .
Cc1nnsc1C(=O)NC(C)c1cnn(-c2ccccn2)c1C (stereo unspecified) | 2 | 8 | 0 | 0 | . | .
OCCN(Cc1ccccc1)Cc1cccc(C(F)(F)F)c1 | 52* | -8 | 0 | -1 | -13 | -4
Cc1c(C#N)c2nc3c(c(-c4ccccc4)c2n1-c1ccccc1)C(=O)CC(C)(C)C3 | 9 | 6 | 0 | 0 | . | .
O=C(Cn1cnc2sc3c(c2c1=O)CCCC3)NCC(=O)Nc1ccc(F)cc1 | 0 | 3 | 0 | 1 | . | .
CN(CC(=O)Nc1cccc(F)c1)CC(=O)Nc1ccc2c(c1)OC(F)(F)O2 | -7 | 14 | 1 | -2 | . | .
COc1cc(CNc2ccccc2)cc2c1OCO2 | 62* | -5 | 0 | 0 | -1 | -4
C=CCNC1CCN(c2ccc(NC(=O)c3ccc(OC)cc3)cc2)CC1 | 60* | -19 | 0 | 0 | -1 | -2
CCN1CCN(CC(=O)N(C)c2ccccc2)CC1 | 67* | -2 | 0 | 1 | -11 | 1
CC1C(=O)NN=C1C(=O)N/N=C\c1cccc(O)c1 (stereo unspecified) | 28 | 28 | 1 | -7 | . | .
CC1CCC(N2CCN(Cc3cccc(Cl)c3)CC2)CC1 (stereo unspecified) | 64* | 3 | 0 | -1 | 2 | -2
COc1ccc(N2CCN(C(=O)c3nn(-c4ccccc4OC)c(=O)c4ccccc34)CC2)cc1 | 16 | 3 | 0 | -1 | . | .
CCCCn1c(CNC(=O)c2ccc(C)c([N+](=O)[O-])c2)nnc1SCC(=O)Nc1sc2c(c1C(=O)OCC)CCCC2 | -5 | 9 | 0 | 3 | . | .
CC(=O)c1cc(C(=O)N2CCc3c(cnc(C)c3CNC(=O)c3cncs3)C2)cs1 | 1 | -2 | 0 | 0 | . | .
CCCNC(=O)c1ccc(CS(=O)(=O)c2ccc(Br)cc2)o1 | 3 | 8 | 0 | 1 | . | .
CC1(C)Cc2ccccc2-c2nnc(SCC3OCCO3)n21 | 13 | -2 | 0 | 1 | . | .
C=CC1=C(C(=O)O)N2C(=O)[C@@H](NC(=O)/C(=N\O)c3csc(N)n3)[C@H]2SC1 (stereo in doubt) | 59* | -8 | 0 | 1 | 59* | 46*
SMILES | MITF primary | TEAD-YAP block | FBW7 act | GPR151 ag | MITF confirm | AS interf ctr | others
C=CCCC(=O)N1CCOc2ccc(CN3CCN(C(C)=O)CC3)cc2C1 | -2 | -9 | 0 | 0 | . | .
OCc1cccc(-c2cnc3ccc(NCc4cccs4)nn23)c1 | 12 | -1 | 0 | -1 | . | .
CC(=O)N1CCN(CC(=O)N2CCc3ccccc3C2)CC1 | 83* | 7 | 0 | 3 | 14 | 9
COCCN1CCN(Cc2nc(-c3ccccn3)no2)CC1 | 11 | -6 | 0 | 0 | . | .
O=C(N/C(=C\C=C\c1ccccc1)C(=O)N1CC2CC(C1)c1cccc(=O)n1C2)c1ccc(F)cc1 (stereo unspecified) | -9 | 2 | 0 | 0 | . | .
O=C(O)c1ccccc1Nc1ccnc(N2CCCCC2)n1 | -5 | 15 | 0 | 1 | . | .
CCN1CCN(CCCOc2ccc(C)cc2Br)CC1 | 63* | 0 | 0 | -1 | 14 | 11
Cc1ccc(/C=C/C(=O)NCc2ccco2)o1 | 64* | -10 | 0 | -1 | 66* | 39*
COc1ccc(CN2CCN(Cc3c[nH]c4ccccc34)CC2)cc1 | 64* | 1 | 0 | -2 | -15 | 6
C=CCc1cccc(OC)c1OCCOCCn1ccnc1 | 54* | -7 | 0 | 0 | -1 | 7
Cc1c(C(=O)N2CCC(O)CC2)sc2ncnc(NCC3COc4ccccc4O3)c12 (stereo unspecified) | -17 | -8 | 0 | 0 | . | .
NN1C(=O)/C(=C\c2ccc(Cl)cc2)NC1=S | 53* | 12 | 0 | 0 | 1 | 8
CC(C)Cc1cc(C(=O)Nc2cccc(Cl)c2)no1 | -24 | -48 | 0 | 0 | . | .
Cc1csc(NC2OC(=O)c3ccccc32)n1 (stereo unspecified) | 17 | -6 | 0 | 0 | . | .
CC1(C)CC(=O)C=C(Nc2sc3c(c2C(N)=O)CCCC3)C1 | 81* | 10 | 0 | 1 | 2 | 33*
COc1cc(CN2CCN(C3CCCCC3C)CC2)cc(OC)c1OC (stereo unspecified) | 74* | 6 | 0 | 1 | 10 | 9
Cc1ccc(S(=O)(=O)C(CNC(=O)c2ccco2)c2cccs2)cc1 (stereo unspecified) | 95* | -5 | 1 | 1 | 83* | 5 | AlphaScreen DR=>6.6
CCc1ccc(N2C(=O)C(Cl)=C(NC3CCCCC3)C2=O)cc1 | 64* | -4 | 0 | 2 | -5 | 6
CC1(C2CC2)NC(=O)N(CC(=O)Nc2ccccc2F)C1=O (stereo unspecified) | 67* | -4 | 0 | 1 | 10 | 7
FC(F)(F)c1ccccc1CN1CCOCC1 | 77* | 8 | 0 | 0 | 3 | -1
CS(=O)(=O)N(CC(=O)Nc1cccc(F)c1)c1cccc(Cl)c1 | 13 | 7 | 0 | 4 | . | .
COCCN(Cc1cccc(OC)c1)C(=O)c1nc2ccc(-c3cn[nH]c3)cc2s1 | 4 | -9 | 0 | 1 | . | .
COc1cc(/C=C/C(=O)OCC(=O)Nc2ccc([N+](=O)[O-])cc2C#N)ccc1O | 72* | 10 | 1 | -1 | 1 | 5
CN1CCCC(OC(=O)c2cc(Cl)ccc2Cl)C1 (stereo unspecified) | -6 | -6 | 0 | 0 | . | .
c1ccc(C2CCC(N3CCN(Cc4ccccn4)CC3)CC2)cc1 (stereo unspecified) | 68* | -1 | 0 | -2 | 9 | 12
Cc1cc(=S)cc(C)n1CCCn1ccnc1 | -5 | -2 | 0 | 0 | . | .
O=C(NCC(c1cccs1)S(=O)(=O)c1ccc(Cl)cc1)c1ccco1 (stereo unspecified) | 70* | -3 | 2 | 2 | 59* | -15 | AlphaScreen DR=>6.6
OC(COC1CCCc2ccccc21)CN1CCN(Cc2ccc3c(c2)OCO3)CC1 (stereo unspecified) | 80* | -5 | 0 | 1 | 12 | 10
CCCS(=O)(=O)N1CCN(Cc2ccccc2F)CC1 | 57* | 6 | 0 | 0 | 0 | -4
CC(=O)Nc1ccc(S(=O)(=O)N2CCN(Cc3ccccc3[N+](=O)[O-])CC2)cc1 | -5 | 3 | 0 | 1 | . | .
